The subject of experiment [1] is RAW-Dual. In words: NF-kB SEAP reporter activity, fold change vs agonist alone; higher = enhanced NF-kB activity. In a few lines:
(§1)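 RAW-Dual macrophages (50,000 cells/well in DMEM, 384-well plates) received 50 nL of library stock by pin tool, then a PRR agonist 1 h later, and were kept at 37 °C, 5% CO2. After 20 hours, supernatant was read for IRF by QuantiLuc luminescence and for NF-κB by QuantiBlue absorbance at 620 nm. Reporter activity is fold change over agonist-alone wells. Cytotoxic wells had IncuCyte confluency below 70% of agonist controls in both mask sets.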

Experiment [2] concerns RAW-Dual. Description: NF-kB SEAP reporter activity, fold change vs agonist alone; cytotoxicity flag (confluency mask): not cytotoxic; higher = enhanced NF-kB activity. In a few lines: as §1
Experiment [3] relates to RAW-Dual. Description: NF-kB SEAP reporter activity, fold change vs agonist alone; cytotoxicity flag (confluency mask): cytotoxic (confluency <70% of control); higher = enhanced NF-kB activity. In a few lines: as §1
The mark [4] stands for this setting: library stock concentration (final ~1000-fold dilution): 10 mM, cytotoxicity flag (confluency mask): not cytotoxic, agonist: Imiquimod (TLR7) […].
[5] abbreviates: library stock concentration (final ~1000-fold dilution): 10 mM, cytotoxicity flag (confluency mask): not cytotoxic, agonist: MPLA (TLR4) […].
[6] abbreviates: agonist: ODN 1826 (TLR9) 0.5 ug/mL.
The mark [7] stands for this setting: agonist: Pam2CSK4 (TLR2/6) 0.1 ug/mL.
The mark [8] stands for this setting: agonist: Pam3CSK4 (TLR2/1) 0.1 ug/mL.

The structures appear in SMILES notation. Values joined by “and” are separate entries in the source; they are usually repeats but may differ in a detail not shown here. Equal values may be shown once. The full ranking holds about 2,900 compounds; the median of “NF-kB SEAP reporter activity, fold change vs agonist alone” is about 0.99, and the highest 2% start at about 2.6. What follows is part of a selection rich in the highest values, with near analogues and random picks from the rest.

For the compound `COc1cc(OC)cc(N(CCNC(C)C)c2ccc3ncc(-c4cnn(C)c4)nc3c2)c1`, the “NF-kB SEAP reporter activity” value was 1.76 in experiment [1] (library stock concentration (final ~1000-fold dilution): 10 mM, cytotoxicity flag (confluency mask): cytotoxic (confluency <70% of control), agonist: Imiquimod (TLR7) […]) and 2.21 in experiment [1] (library stock concentration (final ~1000-fold dilution): 10 mM, cytotoxicity flag (confluency mask): cytotoxic (confluency <70% of control), agonist: MPLA (TLR4) […]).
Take `COc1cc2ncc(-c3ccccc3)nc2cc1OC`: the “NF-kB SEAP reporter activity” value in experiment [1] (setting [4]) turned out to be 1.16; in experiment [1] (setting [5]) it was 1.39.
With `Cn1cc(-c2ccc3ncc(Cc4ccc5ncccc5c4)n3n2)cn1` (library stock concentration (final ~1000-fold dilution): 10 mM), the “NF-kB SEAP reporter activity” value in experiment [2] (agonist: LPS (TLR4) 0.1 ug/mL) worked out at 1.88; in experiment [2] (setting [6]) it was 1.35; in experiment [2] (setting [7]) it was 1.31; in experiment [2] (setting [8]), 1.47.
As for `COc1cc(OC)cc(N(CCNC(C)C)c2ccc3ncc(-c4cnn(C)c4)nc3c2)c1` (library stock concentration (final ~1000-fold dilution): 10 mM), the “NF-kB SEAP reporter activity” value in experiment [3] (agonist: LPS (TLR4) 0.1 ug/mL) was 3.64; in experiment [3] (setting [6]) it was 0.427; in experiment [3] (setting [7]), 1.06; in experiment [3] (setting [8]), 1.57.
Take `Cn1cc(-c2ccc3ncc(Cc4ccc5ncccc5c4)n3n2)cn1`: the “NF-kB SEAP reporter activity” value came out at 1.37 in experiment [1] (setting [4]) and 1.23 in experiment [1] (setting [5]).
In the case of `COc1cc2ncc(-c3ccccc3)nc2cc1OC` (library stock concentration (final ~1000-fold dilution): 10 mM), the “NF-kB SEAP reporter activity” value in experiment [2] (agonist: LPS (TLR4) 0.1 ug/mL) came out at 1.78; in experiment [2] (setting [6]), 1.28; in experiment [2] (setting [7]), 0.915; in experiment [2] (setting [8]), 0.864.
The matching figures for `Br.COc1ccc2c3c1OC1CC(O)C=CC31CCN(C)C2` (stereo not drawn) (library stock concentration (final ~1000-fold dilution): 10 mM water): 1.12, 1.02, 1.12 and 1.16.
Take `Br.COc1ccc2c3c1OC1CC(O)C=CC31CCN(C)C2` (stereo not drawn): the “NF-kB SEAP reporter activity” value in experiment [1] (library stock concentration (final ~1000-fold dilution): 10 mM water, cytotoxicity flag (confluency mask): not cytotoxic, agonist: Imiquimod (TLR7) […]) is 0.936; in experiment [1] (library stock concentration (final ~1000-fold dilution): 10 mM water, cytotoxicity flag (confluency mask): not cytotoxic, agonist: MPLA (TLR4) […]), 0.997.
On to `CC(C)C(C(=O)O)N1C(=O)/C(=C/c2ccc(Br)cc2)SC1=S` (stereo not drawn), for which the results for the “NF-kB SEAP reporter activity” value in experiment [1] (setting [4]) and in experiment [1] (setting [5]) were 0.992 and 1.01, respectively.
With `CC(C)C(C(=O)O)N1C(=O)/C(=C/c2ccc(Br)cc2)SC1=S` (stereo not drawn) (library stock concentration (final ~1000-fold dilution): 10 mM), the “NF-kB SEAP reporter activity” value in experiment [2] (agonist: LPS (TLR4) 0.1 ug/mL) came out at 1.12; in experiment [2] (setting [6]), 0.953; in experiment [2] (setting [7]) it was 0.947; in experiment [2] (setting [8]), 1.05.
Consider `CC1(C)C(C(=O)O)N2C(=O)CC2S1(=O)=O` (stereo not drawn) (library stock concentration (final ~1000-fold dilution): 10 mM), for which the “NF-kB SEAP reporter activity” value in experiment [2] (agonist: LPS (TLR4) 0.1 ug/mL) is 1.04 and 0.881; in experiment [2] (setting [6]) it was 1.01 and 1.03; in experiment [2] (setting [7]), 0.96 and 1.14; in experiment [2] (setting [8]) it was 1.05 and 1.19.
Regarding `Cl.O=c1[nH]ccc2c(S(=O)(=O)N3CCCNCC3)cccc12`, the entries for the “NF-kB SEAP reporter activity” value in experiment [1] (setting [4]) and in experiment [1] (setting [5]) were 1 and 0.986, respectively.
With `Cl.O=c1[nH]ccc2c(S(=O)(=O)N3CCCNCC3)cccc12` (library stock concentration (final ~1000-fold dilution): 10 mM), the “NF-kB SEAP reporter activity” value in experiment [2] (agonist: LPS (TLR4) 0.1 ug/mL) was 1.22; in experiment [2] (setting [6]) it was 0.968; in experiment [2] (setting [7]), 1.05; in experiment [2] (setting [8]) it was 1.23.
With `COc1ccc(Cn2ccc3ccc(C(=O)NO)cc32)cc1`, the entries for the “NF-kB SEAP reporter activity” value in experiment [1] (setting [4]) and in experiment [1] (setting [5]) were 0.789 and 0.903, respectively.
In the case of `CCN(CC)Cc1ccc2cc(COC(=O)Nc3ccc(C(=O)NO)cc3)ccc2c1.Cl.O` (library stock concentration (final ~1000-fold dilution): 10 mM), the “NF-kB SEAP reporter activity” value in experiment [2] (agonist: LPS (TLR4) 0.1 ug/mL) turned out to be 7.02; in experiment [2] (setting [6]) it was 0.922; in experiment [2] (setting [7]), 1.87; in experiment [2] (setting [8]), 1.04.
Taken in the same sequence, the figures for `COc1ccc(Cn2ccc3ccc(C(=O)NO)cc32)cc1` (library stock concentration (final ~1000-fold dilution): 10 mM) were 0.996, 0.62, 0.788 and 0.588.
`CCN(CC)Cc1ccc2cc(COC(=O)Nc3ccc(C(=O)NO)cc3)ccc2c1.Cl.O`: the “NF-kB SEAP reporter activity” value in experiment [1] (setting [4]) was 0.805; in experiment [1] (setting [5]) it was 1.17.
Regarding `COCc1ccc(-c2ccc3ncc(C(N)=O)c(NC(C)C4CCOCC4)c3c2)cn1` (stereo not drawn) (library stock concentration (final ~1000-fold dilution): 10 mM), the “NF-kB SEAP reporter activity” value in experiment [2] (agonist: LPS (TLR4) 0.1 ug/mL) worked out at 1.75; in experiment [2] (setting [6]) it was 1.19; in experiment [2] (setting [7]), 1.45; in experiment [2] (setting [8]), 2.13.
Regarding `COCc1ccc(-c2ccc3ncc(C(N)=O)c(NC(C)C4CCOCC4)c3c2)cn1` (stereo not drawn), the “NF-kB SEAP reporter activity” value in experiment [1] (setting [4]) was 0.993; in experiment [1] (setting [5]), 1.35.

The values are drawn from the supplement of paper PMC10037445.
